The record followed here is PubChem BioAssay AID1240 (Sanford-Burnham Center for Chemical Genomics, 2008).

The structures appear in SMILES notation. Out of some 50,000 compounds screened, about 800 (1.6%) showed an effect of 50% or more. The list comes from a sample in which strong results are over-represented; it also holds similar structures and randomly drawn compounds.

The target in this assay is Bcl-2-like protein 10 (Homo sapiens) (UniProt Q9HD36). The assay can be described thus: TR3 peptide-Bcl-B binding displacers, biochemical primary FP assay, phenotype converters (AID 1240).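 Also: 0% = Bcl-B with tracer peptide and DMSO and 100% = tracer peptide lacking Bcl-B.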 Particulars: GST-Bcl-B / FITC-TR3 peptide fluorescence polarization; stronger effect = higher value; compound at 3.75 mg/L. Background: Polarisation of emitted light reports the rotation of a fluorescent probe.
Sequence of Bcl-2-like protein 10 (Homo sapiens) (Q9HD36 whole entry, looked up): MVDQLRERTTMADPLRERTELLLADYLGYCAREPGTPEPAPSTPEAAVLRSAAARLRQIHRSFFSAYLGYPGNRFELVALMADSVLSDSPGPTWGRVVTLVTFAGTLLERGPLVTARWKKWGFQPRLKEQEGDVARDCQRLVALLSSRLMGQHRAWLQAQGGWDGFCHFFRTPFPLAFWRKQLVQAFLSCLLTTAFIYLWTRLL
Take `O=c1c2c(nc3cc(-c4cccs4)[nH]n13)CCCC2`: the displacement is 20.5%. Then `COc1cccc(/C=C2/N=C(c3ccc(NC(C)=O)cc3)OC2=O)c1`, with 33.2%. Then `CCCCCC(=O)N1c2ccccc2NC2=C(C(=O)CC(c3ccc(OC)cc3)C2)C1c1ccco1` (stereo not given), with -3.9%; and `CCOC(=O)C(C)Oc1ccc2c(C)c(CC)c(=O)oc2c1` (stereo not given), with -3.1%. Then `COc1ccc(N(Cc2ccc(C(=O)NC3CCCC3)cc2)S(=O)(=O)c2ccccc2)cc1`, with -14.5%; and `O=C1NC(=S)N/C1=C\c1ccccc1`, with 0.7%; and `CCOC(=O)C1=CN(c2ccc(F)cc2)C=C(C(=O)OCC)C1c1cc(OC)c(OC)c(OC)c1`, with -2.3%. With `C/C(=N\NC(=O)CCc1c(C)n[nH]c1C)c1ccc(N)cc1`, the displacement was -4%.

For the compound `CN(C)c1ccc(/C=C/c2nc3ccccc3c(=O)n2-c2cccc3ccccc23)cc1`, the displacement amounted to 105%. For `O=C(NCc1ccc2c(c1)OCO2)c1ccc(F)cc1`, the displacement is 11.2%.

`CC(=O)NC1=NC(=O)/C(=C/c2cc(C)n(-c3ccc(C(=O)O)cc3)c2C)S1`: the displacement is -89.7%. Then `C=CCOc1ccc(/C=C2\C(=O)C(C(=O)OC)=C(C)N2c2ccc(F)cc2)cc1`, with 127%; and `O=C(Nc1c(C(=O)N2CCC(Cc3ccccc3)CC2)cnn1-c1ccccc1)c1cccc(F)c1`, with 3.5%. For `CCOc1ccc(C(=O)Nc2cccc3nsnc23)cc1[N+](=O)[O-]`, the displacement was 10.7%. The figure for `O=C1C(=Cc2ccc(Oc3ccc([N+](=O)[O-])cn3)cc2)C(=O)c2ccccc21` is 4.6%; for `CC(C)CN1C(=O)/C(=C/c2cccc3ccccc23)SC1=S` it is 8.3%; for `Cc1cc(S(=O)(=O)N2CCCC2C(=O)O)c(C)cc1Cl` (stereo not given) it is -5.8%. With `Cc1ccc(N2C(=O)C(=O)/C(=C(/O)c3ccccc3)C2c2ccc(O)cc2)cc1Cl` (stereo not given), the displacement is -3.5%.

`COc1cccc(NS(=O)(=O)c2ccc(OC)c(Br)c2)c1`: the displacement was -4.6%.

For the compound `COc1ccc(-c2cc(C(F)(F)F)n3nc(C(N)=O)c(Cl)c3n2)cc1OC`, the displacement stood at 33.4%. On to `COc1ccc(C(=O)Nc2sc3c(c2C#N)CCCCC3)cc1`, for which the displacement was found to be -3.4%. The figure for `O=C(Nc1c(C(=O)N2CCC(Cc3ccccc3)CC2)cnn1-c1ccccc1)c1ccccc1F` is 88.9%. Then `CCc1ccccc1NC(=O)/C(C#N)=C\c1ccc(Sc2ccccc2)o1`, with -12.2%; and `COc1cc(/C=C2\SC(NC(C)=O)=NC2=O)cc2sc(=O)oc12`, with 24.7%; and `O=[N+]([O-])c1ccc(N/N=C/c2ccc(-c3ccc(Cl)cc3)o2)cc1`, with -4%.

In the case of `Cc1[nH]c2ccccc2c1/C=C/c1nc2ccccc2c(=O)n1C`, the displacement came out at 186%. Regarding `COc1ccc(CCN2C(=O)C3C4c5ccccc5C(C)(c5ccccc54)C3C2=O)cc1OC` (stereo not given), the displacement is -1.3%. On to `O=C(CCCN1C(=O)/C(=C\c2cccs2)SC1=S)Nc1nccs1`, for which the displacement turned out to be 114%. The figure for `COc1ccc(N(CC(=O)NC(C)c2ccccc2)S(=O)(=O)c2ccc(C)cc2)c(OC)c1` (stereo not given) is 2.3%; for `CCOC(=O)C1=C(C)NC2=C(C(=O)CC(C)(C)C2)C1c1ccc(OC(F)F)cc1` (stereo not given) it is -0.2%. With `COc1ccccc1OCCn1cc(/C=C2/SC(=S)N(Cc3ccccc3)C2=O)c2ccccc21`, the displacement stood at 112%. The figure for `CCN1C(=O)c2cccc3c(NC(=O)c4cccs4)ccc1c23` is -29.9%. As for `O=C(COc1ccc(Cl)cc1Cl)Nc1ccc2c(c1)OCO2`, the displacement amounted to 3.3%. Then `Cc1cc(Cl)ccc1OCC(=O)NCC1CCCO1` (stereo not given), with 1.4%. The figure for `CSc1ccc(/C=C(\NC(=O)c2ccc(C)cc2)C(=O)Nc2cccc(F)c2)cc1` is 127%; for `COc1ccc(/C=C2\C(=O)NC(=S)N(c3cccc(Br)c3)C2=O)c(OC)c1` it is -0.7%. Then `CCOC(=O)c1c(NC(C)=O)sc(I)c1-c1ccccc1`, with 0.8%.

On to `O=C(C1=C(O)C(=O)N(c2nncs2)C1c1ccccc1F)c1cccs1` (stereo not given), for which the displacement was determined as 129%.

As for `CSc1ccc(/C=C(\NC(=O)c2ccc(C)cc2)C(=O)Nc2cccc(C)c2)cc1`, the displacement was -2.7%. Take `COc1cccc(OCCn2cc(C=C3C(=O)NC(=O)NC3=O)c3ccccc32)c1`: the displacement was 15.2%.

On to `C=C1CSc2nc(=O)c3c4c(sc3n21)CCC4`, for which the displacement was 11.7%. `CCOC(=O)C(=O)Nc1ccc(S(=O)(=O)Nc2nccc(C)n2)cc1`: the displacement was 27.4%.

As for `O=C1/C(=C/C=C/c2ccccc2)SC(=S)N1C1CCS(=O)(=O)C1` (stereo not given), the displacement is 56.9%. Then `Cc1ccc(-c2csc(NC(=O)C3C4CCC(C4)C3C(=O)O)n2)c(C)c1` (stereo not given), with -0.1%. Then `Fc1ccc(/C=N/Nc2nnc(-c3ccccc3)c(-c3ccccc3)n2)cc1`, with 5.2%; and `OCc1c(O)cnc2ccccc12`, with 19.4%; and `O=C(N=Nc1c(O)[nH]c2ccc(Br)cc12)c1ccc([N+](=O)[O-])cc1`, with 6.8%.

As to `CC(C)c1ccc(N2C(=O)NC(=O)/C(=C/c3cn(C)c4ccccc34)C2=O)cc1`, the displacement came out at 145%.

With `CCOc1cc(C(=S)N2CCOCC2)cc(Br)c1OC(=O)c1ccc(Cl)cc1Cl`, the displacement is 14.1%. For `Cc1ccc(C(=O)Nc2ccc(NC(=O)c3ccco3)cc2)cc1C`, the displacement was -0.4%. Consider `Cc1cc(/C=C2/NC(=O)NC2=O)c(-c2ccccc2)n1-c1ccccc1`, for which the displacement amounted to -5.1%. The figure for `COc1ccc(-n2cnc3cc(NS(=O)(=O)c4ccc(C)cc4)ccc32)cc1` is -1.2%. In the case of `Cc1ccc(N2C(=O)NC(=O)/C(=C\c3ccc(N(C)C)c(Br)c3)C2=O)cc1`, the displacement came out at 10.1%.

`O=c1[nH]c2ccc(Nc3nc4ccccc4nc3NS(=O)(=O)c3ccc(Cl)cc3)cc2[nH]1`: the displacement worked out at 102%. For `O=C(Nc1ccccc1[N+](=O)[O-])c1ccccc1Cl`, the displacement was 8.4%.
